Reference: PubChem BioAssay (NCI)
This is part of a sample that, as a whole, favours compounds with a hit. Of some 79,000 tested, about 15% had one in any assay. Values without a mark were called inactive. The source made the active and inactive calls. No stated cut-off is given here; in the data, active means growth inhibition above about 70%; inactive means the rest.

Experiments:
[1] = NCI Yeast Anticancer Drug Screen. Data for the rad50 strain (AID 155);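 further: 0% = growth of vehicle-only cultures of the same strain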; details: S. cerevisiae rad50 strain growth inhibition, stronger effect = higher value
In short: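 Relative growth inhibition (compound vs vehicle) was measured in yeast with a defined repair-gene alteration.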

[2] = NCI Yeast Anticancer Drug Screen. Data for the mec2-1 strain (AID 157); details: S. cerevisiae mec2-1 strain, stronger effect = higher value
In short: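 Growth inhibition is read against vehicle-treated controls after compound exposure of the mec2-1 yeast strain, which is defective in DNA damage repair or cell cycle control.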

[3] = NCI Yeast Anticancer Drug Screen. Data for the sgs1 mgt1 strain (AID 161);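 further: 0% = growth of cultures given vehicle only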; details: S. cerevisiae sgs1 mgt1 strain, stronger effect = higher value
In short: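 Yeast cells carrying a defined DNA-repair defect were exposed to test compounds. Growth inhibition was measured relative to vehicle-treated controls.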

[4] = NCI Yeast Anticancer Drug Screen. Data for the cln2 rad14 strain (AID 165);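 further: 0% = growth equal to vehicle treated cultures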; details: S. cerevisiae cln2 rad14 strain, stronger effect = higher value
In short: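 Growth inhibition, relative to vehicle-treated controls, is the read-out. The test organism is a yeast strain with defined genetic alterations, cln2 rad14.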

[5] = NCI Yeast Anticancer Drug Screen. Data for the bub3 strain (AID 167); details: S. cerevisiae bub3 mutant strain, stronger effect = higher value
In short: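 Screening used yeast with an engineered genetic alteration affecting cell cycle control. Compound-exposed cultures were compared with vehicle cultures, and reduced growth was taken as inhibition.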

[6] = NCI Yeast Anticancer Drug Screen. Data for the mlh1 rad18 strain (AID 175); details: S. cerevisiae mlh1 rad18 strain growth inhibition, stronger effect = higher value
In short: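 Cells of a genetically altered yeast strain, deficient in DNA damage repair, were treated with compound. Their growth was then compared with that of vehicle-treated cultures to give inhibition.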

[7] = at 5.0 µM (retest, dose inferred, filed as 0.5)
[8] = at 50.0 µM (retest, dose inferred, filed as 5.0)

Structure (SMILES)	growth inhibition [1, 7]	growth inhibition [1, 8]	growth inhibition ([1]; at 50.0 µM)	growth inhibition [2, 7]	growth inhibition [2, 8]	growth inhibition ([2]; at 50.0 µM)	growth inhibition [3, 7]	growth inhibition [3, 8]	growth inhibition ([3]; at 50.0 µM)	growth inhibition [4, 7]	growth inhibition [4, 8]	growth inhibition ([4]; at 50.0 µM)	growth inhibition [5, 7]	growth inhibition [5, 8]	growth inhibition ([5]; at 50.0 µM)	growth inhibition [6, 7]	growth inhibition [6, 8]	growth inhibition ([6]; at 50.0 µM)
CCN1C(Cl)=NS(=O)(=O)c2ccccc21	17%	36%	-24.4%	24%	43%	-3.45%	22%	39%	-8.5%	19%	32%	-4%	19%	53%	-0.05%	25%	46%	21.2%
c1ccc2c(c1)[nH]c1c[n+]3c(c[n+]12)[nH]c1ccccc13	7%	53%	71.6% (active)	8%	47%	5.45%	10%	67%	58.9%	-7%	29%	45.2%	-8%	50%	6%	4%	84% (active)	80% (active)
Oc1ccc(Br)cc1-c1nc2cc(Cl)c(Cl)cc2nc1-c1cc(Br)ccc1O	48%	80% (active)	81.2% (active)	46%	85% (active)	86.3% (active)	44%	88% (active)	88.6% (active)	47%	91% (active)	86.1% (active)	45%	86% (active)	81.7% (active)	48%	90% (active)	80.7% (active)
Cc1cc[n+](C2CCC3(C)C(=CCC4C3CCC3(C)C(C(C)CCCC(C)C)CCC43)C2)cc1 (configuration not stated)	91% (active)	97% (active)	95.8% (active)	16%	98% (active)	96% (active)	69%	98% (active)	98% (active)	26%	97% (active)	64.3%	75% (active)	97% (active)	96.2% (active)	71% (active)	97% (active)	97.7% (active)
C(=C/c1ccccc1)/C=N/Nc1ccccc1	-139%	-112%	-15.8%	-52%	-50%	9.7%	-53%	-52%	-23.8%	-61%	-64%	-9%	-72%	-59%	36.5%	-107%	-79%	2.35%
FC(F)(F)c1[nH]nc(-c2ccc(Cl)cc2)c1N=NN1CCOCC1	98% (active)	96% (active)	94.6% (active)	99% (active)	94% (active)	95.8% (active)	99% (active)	94% (active)	95.4% (active)	99% (active)	98% (active)	91.2% (active)	99% (active)	98% (active)	82.5% (active)	99% (active)	97% (active)	93.6% (active)
Clc1ccc(C2=CC(c3ccccc3)N3C(=N[C@H]4CCCC[C@@H]43)N2)cc1 (some centres not stated)	8%	6%	55.4%	4%	4%	54.2%	6%	17%	79.2% (active)	11%	33%	32.2%	14%	19%	84.8% (active)	6%	11%	91.8% (active)
COc1ccc2nc3cc(Cl)ccc3c(NCCCCN(C)C)c2c1	-2%	21%	40.7%	1%	18%	35.8%	-5%	30%	37.5%	5%	21%	89.2% (active)	-3%	18%	39.6%	0%	21%	31.5%
O=C(O)c1cc2ccc3cccc4ccc(c1)c2c34	4%	93% (active)	80.3% (active)	1%	89% (active)	70.7% (active)	3%	94% (active)	87.3% (active)	-4%	92% (active)	77.8% (active)	-3%	90% (active)	88.4% (active)	9%	94% (active)	86% (active)
COc1cccc2c1C(=O)c1c(O)c3c(c(O)c1C2=O)CC(O)(C(=O)CO)CC3OC1CC(N)C(O)C(C)O1.[Cl][Pt+2][Cl].[NH2-].[NH2-] (configuration not stated)	12%	85% (active)	74.5% (active)	9%	47%	49.5%	11%	83% (active)	78% (active)	8%	87% (active)	43.5%	0%	56%	34.5%	29%	94% (active)	88.7% (active)
COc1ccc(C2=C(Cl)C(=O)N(c3ccccc3Cl)C(=O)C2(Cl)Cl)cc1	19%	96% (active)	92.7% (active)	-1%	95% (active)	98.7% (active)	17%	97% (active)	97.5% (active)	-5%	96% (active)	71.5% (active)	0%	97% (active)	97.1% (active)	17%	80% (active)	97.4% (active)
COC(=O)C(=O)C(C(=O)c1ccc(F)cc1)c1nc2n(c1O)C(=N)N=N2 (configuration not stated)	1%	52%	39.6%	-17%	46%	77.6% (active)	19%	76% (active)	23.9%	14%	57%	59.9%	14%	67%	35.2%	24%	79% (active)	34.8%
CCCC/C=C1/CCC(CN(C)C)C1=O (configuration not stated)	7%	60%	51.9%	-2%	48%	37.4%	16%	56%	81% (active)	6%	40%	46.2%	14%	84% (active)	61.9%	19%	69%	54.2%
COc1c2c(c(C)c3ccc4ccccc4c13)CCN=C2	-11%	93% (active)	80.2% (active)	-4%	95% (active)	43.3%	-5%	96% (active)	88.2% (active)	-9%	83% (active)	13.4%	10%	96% (active)	79.2% (active)	-9%	93% (active)	79.9% (active)
O=C1/C(=C/N2CCN(c3ccccc3)CC2)Cc2c(Cl)cccc21	13%	-2%	77.3% (active)	7%	91% (active)	98.2% (active)	7%	4%	64.3%	64%	35%	93.8% (active)	-9%	33%	94.3% (active)	6%	41%	98.2% (active)
Cc1c(-c2ccccc2)ccnc1/C=N/NC(=S)Nc1ccccc1	1%	39%	89.2% (active)	1%	31%	94% (active)	4%	88% (active)	95.1% (active)	1%	23%	92.1% (active)	-2%	49%	95.7% (active)	-5%	59%	93.8% (active)
Cc1cccc[n+]1CC(=O)c1cccc(O)c1	1%	-2%	-11.1%	-2%	4%	-3.5%	0%	-2%	-7.45%	4%	-4%	36.6%	1%	-3%	-13.6%	-2%	-4%	7.25%
O=S(NCc1ccccc1)c1ccccc1 (configuration not stated)	-2%	13%	25.6%	0%	8%	28.7%	-2%	-1%	43.3%	-3%	4%	39.4%	0%	10%	36.3%	-1%	15%	75.7% (active)
c1ccc(-c2nc3nc4ccccc4nc3nc2-c2ccccn2)nc1	-8%	84% (active)	24.9%	4%	92% (active)	0.9%	8%	87% (active)	20.6%	-5%	85% (active)	-19.1%	-4%	98% (active)	50.6%	14%	98% (active)	22.8%
